Assay results: PubChem BioAssay (EPA / NIEHS)
Records with an inconclusive call do not appear. Activity calls are given as the source filed them. How the source made its calls: active means hit-call score of the fitted dose curve at least 0.9, where 1 is the maximum; inconclusive means response in the unintended direction; inactive means score below 0.9.

Each molecule was assayed against rat Neonicotinoid receptor (NNR), Chrna7 (gene 25302) (UniProt Q05941) (assay: NVS_LGIC_rNNR_BungSens: NovaScreen (NVS) Ligand-Gated Ion Channel Assay for rat Neonicotinoid receptor (NNR) (AID 2283315)).
How it was run: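 Rat cortical membrane preparation incubated 2.5 h with tritiated or iodinated radioligand and test chemical. Bound radioactivity was filtered and counted by scintillation, and displacement was analysed against DMSO.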

Chain of rat Neonicotinoid receptor (NNR), Chrna7 (gene 25302) (Q05941 whole entry, looked up): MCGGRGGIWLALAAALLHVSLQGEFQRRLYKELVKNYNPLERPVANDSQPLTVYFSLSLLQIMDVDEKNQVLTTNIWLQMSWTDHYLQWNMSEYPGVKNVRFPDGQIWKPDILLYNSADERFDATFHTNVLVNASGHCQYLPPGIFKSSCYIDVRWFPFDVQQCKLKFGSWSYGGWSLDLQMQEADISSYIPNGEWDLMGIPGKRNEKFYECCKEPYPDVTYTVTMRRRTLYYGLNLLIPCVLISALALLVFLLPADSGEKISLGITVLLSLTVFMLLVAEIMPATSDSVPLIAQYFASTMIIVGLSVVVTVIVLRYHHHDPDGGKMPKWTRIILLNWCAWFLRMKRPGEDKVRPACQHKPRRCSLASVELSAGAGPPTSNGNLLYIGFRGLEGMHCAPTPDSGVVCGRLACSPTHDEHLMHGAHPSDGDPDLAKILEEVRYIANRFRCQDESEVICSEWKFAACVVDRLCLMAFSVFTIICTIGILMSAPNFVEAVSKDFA

Structure (SMILES) | AC50 | outcome
CNCc1cc(F)ccc1Oc1ccc(Cl)c(Cl)c1 | 28.5 µM (active) | –
CCOC(=O)C(C)(C)Oc1ccc(Cl)cc1 | – | inactive
Cc1nc(-c2ccc3c(c2)CCN(CCC2CCC(NC(=O)/C=C/c4ccc(F)cc4)CC2)CC3)no1 (stereo not drawn) | – | inactive
